39 compounds from PubChem BioAssay (NCATS) can be followed below.

The structures appear in SMILES notation. Inconclusive results are not listed. Unmarked numbers belong to inactive results. Calls of active or inactive are those of the source. Calls come from the whole dose curve; as a rule, active = well fitted inhibition curve with a large enough effect; inconclusive = small, poorly fitted or top-dose-only effect; inactive = flat fitted curve, though single readings scatter.
% is set by controls: 0 for no effect and ±100 for the full control effect; potency is the fitted concentration of half-maximal effect.

The first assay deals with HaCat. Kind of assay: Cytotoxic Profiling of Annotated Libraries Using Quantitative High-Throughput Screening (AID 1296008). Note: nearly all actives have a fitted effect of over 60% in size. The conditions noted are these: Five cell lines viability, CellTiter-Glo ATP luminescence, 48-72 h; max response: stronger effect = lower value. Summed up: (§1)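 Cytotoxicity was measured as CellTiter-Glo ATP luminescence, read after 10 min at room temperature. Compound treatment of the cells lasted 48 or 72 hr at 37 degrees Celsius in a qHTS format.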
Background: ATP-based viability assays read luminescence as a measure of living cells.
Take `COc1ccc(CCc2nc3c(C)c(-c4c(C)noc4C)c(C)cc3n2CCN2CCOCC2)cc1`: the max response was -20.3%.
The same measure, in the same setting: then `CO[C@H]1C[C@@H]2CC[C@@H](C)[C@@](O)(O2)C(=O)C(=O)N2CCCC[C@H]2C(=O)O[C@H]([C@@H](C)C[C@@H]2CC[C@@H](O)[C@H](OC)C2)CC(=O)[C@H](C)/C=C(\C)[C@@H](O)[C@@H](OC)C(=O)[C@H](C)C[C@H](C)/C=C/C=C/C=C/1C`, with -8.22%; and `COc1cc(OC)c(NC(=O)c2ccc(Cc3cc4c(cc3C)C(C)(C)CCC4(C)C)o2)c(OC)c1`, with 3.56%; and `Cc1nc2ccc(-n3ncc(C(=O)c4cc5ccccc5[nH]4)c3N)cc2[nH]1`, with -16.7%.
For the compound `COc1cccc(-c2cn(-c3ccc(CCN4CCC(O)CC4)cc3)c3ncnc(N)c23)c1`, the Potency is 5.17 µM (active).
In the case of `O=C(Nc1ccc(CN2CCOCC2)cc1)c1ccc(-c2cccc(Cl)c2)o1`, the max response was -23.4%.
As to `CN(C)CC1CCn2c(c(C3=C(c4cn(C)c5ccccc45)C(=O)NC3=O)c3ccccc32)C1` (stereo not drawn), the Potency is 20.6 µM (active).
As to `NC(=O)c1cnc(N[C@@H]2CCCC[C@@H]2N)nc1Nc1cccc(-n2nccn2)c1`, the Potency was 13.2 µM (active).
Consider `CC(=O)NC(C(=O)O[C@H]1CCC(C)(C)[C@@H]2CC=C3C(=O)OCC3(O)[C@@]12C)C(C)C` (stereo partly drawn), for which the max response is 3.16%.
On to `Nc1nc(Cl)nc2c1ncn2C1OC(CO)C(O)C1F` (stereo not drawn), for which the Potency was 1.46 µM (active).
On the same count and under the same terms, the figure for `Cc1cc(NC(=O)c2cccc(NC(=O)/C=C/CN(C)C)c2)ccc1Nc1nccc(-c2cccnc2)n1` is 8.2 µM (active); for `C=C1C(=O)O[C@@H]2/C=C(\CO)CC/C=C(/C=O)C[C@@H](O)[C@@H]12` it is 18.4 µM (active); for `CNC1CN(c2ccc3c(=O)c(C(=O)O)cn(-c4nccs4)c3n2)CC1OC` (stereo not drawn) it is 1.68 µM (active).
Same read-out and setting: the figure for `O=C(CN1C2=NCCN2c2ccccc21)c1ccc(-c2ccccc2)cc1` is 16.4 µM (active).
Take `O=C(Nc1ccccc1)N1CCC(Cc2cnc3ccccc3c2)CC1`: the max response was -1.9%.
For the compound `CC(=O)C1(C)CCC2C3C=C(C)C4=CC(=O)CCC4(C)C3CCC21C` (stereo not drawn), the max response was -54.8%.
`Cc1cc(-c2cnc(N)c3c(-c4ccc5scnc5c4)csc23)n(C)n1`: the max response was -13.1%.
Take `CC1CCCC(O)CCC/C=C/c2cc(OS(=O)(=O)O)cc(O)c2C(=O)O1` (stereo not drawn): the max response was 0.348%.
On to `COc1cc(/C=C2\CCCN([C@@H](C)c3ccc(F)cc3)C2=O)ccc1-n1cnc(C)c1`, for which the max response was 3.5%.
As to `CC(C)S(=O)(=O)NC[C@@H]1CC(c2ccc(N3CCCC3)c(F)c2)=NO1`, the max response was -20.2%.
Take `C#Cc1cccc(Nc2nc3cc(C(=O)O)ccc3c3cncnc23)c1`: the Potency is 7.31 µM (active).
Consider `O=C(Nc1ccc(C(O)(C(F)(F)F)C(F)(F)F)cc1)c1ccc(C(F)(F)F)cc1`, for which the Potency was 8.2 µM (active).
As to `OC(c1ccc(-c2ccc(CN3CCN(Cc4ccncc4)CC3)cc2)c(F)c1)(C(F)(F)F)C(F)(F)F`, the max response is -9.47%.
With `NC(=O)c1cnc(N[C@@H]2CCCC[C@H]2N)nc1Nc1cccc(-n2nccn2)c1`, the Potency is 18.4 µM (active).
Regarding `COc1ccc(CN2CCN(C(=O)CCNC(=O)c3ccc(C(C)(C)C)cc3)CC2)cc1`, the max response was 3.77%.
Consider `COc1ccc2c(c1)C(C(=O)N(Cc1ccc(N(C)C)cc1)c1ccc(C(C)C)cc1)CCC2` (stereo not drawn), for which the max response is -43.6%.
`CCc1cnc(N2CCC(c3nc(COc4ccc(-n5cnnn5)cc4)cs3)CC2)nc1`: the result was inactive.

A further assay concerns NIH3T3. Described as above. The conditions noted are these: Five cell lines viability, CellTiter-Glo ATP luminescence, 48-72 h; max response: stronger effect = lower value. Summed up: as §1
Consider `Cc1nc(NC(=O)N2CCCC2C(N)=O)sc1-c1ccnc(C(C)(C)C(F)(F)F)c1` (stereo not drawn), for which the Potency is 9.2 µM (active).
Turning to `COc1ccc(-c2ccc3c(N4CCOCC4C)nc(N4CCOCC4C)nc3n2)cc1CO` (stereo not drawn), the Potency was 0.231 µM (active).
For `COc1cc2c(cc1NS(=O)(=O)c1ccc(Br)cc1C)n(C)c(=O)n2C`, the max response was 1.72%.
On to `CCn1c(-c2nonc2N)nc2c(C#CC(C)(C)O)ncc(OCC3CCCNC3)c21` (stereo not drawn), for which the outcome was inactive.
As for `CCn1c(-c2nonc2N)nc2c(C#CCO)ncc(OCCCN)c21`, the result was inactive.
For `C/C(=N\N=C(N)N)c1cc(NC(=O)CCCCCCCCC(=O)Nc2cc(/C(C)=N/N=C(N)N)cc(/C(C)=N/N=C(N)N)c2)cc(/C(C)=N/N=C(N)N)c1`, the max response is 0.565%.
In the case of `COc1cc2c(Nc3cc(F)c(Cl)c(Cl)c3)ncnc2cc1OCC1CCCN(C)CCC1`, the Potency is 5.17 µM (active).
`Cc1cc2c(c(=O)o1)C=C1CC[C@H]([C@H](C)Cn3cnc(=N)c4[nH]cnc43)C[C@@H]1O2`: the max response was -1.79%.
Same read-out and setting: then `c1cc(NCCc2c[nH]c3ccccc23)cc(Nc2ccncc2)c1`, with -50.3%.
Turning to `C=C[C@@]1(C)C=C2C(=O)C(O)=C3[C@](C)(C(=O)O)CC[C@@H]4C[C@]34[C@]2(O)C(=O)C1`, the Potency was 3.6 µM (active).
On to `CCc1ccccc1OC[C@@H](O)CN[C@H]1CCCc2ccccc21`, for which the max response is -24.4%.
Take `COC(=O)N1CC2(CC2)C[C@H](C(=O)NO)[C@H]1C(=O)N1CCN(c2ccccc2)CC1`: the compound was classed as inactive.
As for `COc1ccc(CCc2nc3c(C)c(-c4c(C)noc4C)c(C)cc3n2CCN2CCOCC2)cc1`, the max response was -12.8%.
For the compound `CO[C@H]1C[C@@H]2CC[C@@H](C)[C@@](O)(O2)C(=O)C(=O)N2CCCC[C@H]2C(=O)O[C@H]([C@@H](C)C[C@@H]2CC[C@@H](O)[C@H](OC)C2)CC(=O)[C@H](C)/C=C(\C)[C@@H](O)[C@@H](OC)C(=O)[C@H](C)C[C@H](C)/C=C/C=C/C=C/1C`, the max response is -0.671%.
For `COc1cc(OC)c(NC(=O)c2ccc(Cc3cc4c(cc3C)C(C)(C)CCC4(C)C)o2)c(OC)c1`, the max response was 4.87%.
With `Cc1nc2ccc(-n3ncc(C(=O)c4cc5ccccc5[nH]4)c3N)cc2[nH]1`, the Potency is 9.2 µM (active).
For the compound `COc1cccc(-c2cn(-c3ccc(CCN4CCC(O)CC4)cc3)c3ncnc(N)c23)c1`, the Potency was 1.3 µM (active).
`O=C(Nc1ccc(CN2CCOCC2)cc1)c1ccc(-c2cccc(Cl)c2)o1`: the max response was 1.97%.
Take `NC(=O)c1cnc(N[C@@H]2CCCC[C@@H]2N)nc1Nc1cccc(-n2nccn2)c1`: the Potency is 23.4 µM (active).
In the case of `CC(=O)NC(C(=O)O[C@H]1CCC(C)(C)[C@@H]2CC=C3C(=O)OCC3(O)[C@@]12C)C(C)C` (stereo partly drawn), the compound was called inactive.
Take `Nc1nc(Cl)nc2c1ncn2C1OC(CO)C(O)C1F` (stereo not drawn): the Potency was 1.03 µM (active).
As for `Cc1cc(NC(=O)c2cccc(NC(=O)/C=C/CN(C)C)c2)ccc1Nc1nccc(-c2cccnc2)n1`, the Potency was 18.4 µM (active).
With `C=C1C(=O)O[C@@H]2/C=C(\CO)CC/C=C(/C=O)C[C@@H](O)[C@@H]12`, the Potency is 16.4 µM (active).
Still for that read-out and setting: the figure for `CNC1CN(c2ccc3c(=O)c(C(=O)O)cn(-c4nccs4)c3n2)CC1OC` (stereo not drawn) is 0.211 µM (active).
As for `O=C(Nc1ccccc1)N1CCC(Cc2cnc3ccccc3c2)CC1`, the max response was 2.45%.
Turning to `CC(=O)C1(C)CCC2C3C=C(C)C4=CC(=O)CCC4(C)C3CCC21C` (stereo not drawn), the max response is -16.2%.
Consider `Cc1cc(-c2cnc(N)c3c(-c4ccc5scnc5c4)csc23)n(C)n1`, for which the Potency was 11.6 µM (active).
With `CC1CCCC(O)CCC/C=C/c2cc(OS(=O)(=O)O)cc(O)c2C(=O)O1` (stereo not drawn), the outcome was inactive.
On to `COc1cc(/C=C2\CCCN([C@@H](C)c3ccc(F)cc3)C2=O)ccc1-n1cnc(C)c1`, for which the max response is -4.02%.
For the compound `CC(C)S(=O)(=O)NC[C@@H]1CC(c2ccc(N3CCCC3)c(F)c2)=NO1`, the max response is -14.9%.
Still for that read-out and setting: the figure for `C#Cc1cccc(Nc2nc3cc(C(=O)O)ccc3c3cncnc23)c1` is -50.8%.
As for `O=C(Nc1ccc(C(O)(C(F)(F)F)C(F)(F)F)cc1)c1ccc(C(F)(F)F)cc1`, the Potency was 20.6 µM (active).
`OC(c1ccc(-c2ccc(CN3CCN(Cc4ccncc4)CC3)cc2)c(F)c1)(C(F)(F)F)C(F)(F)F`: the max response was -11.3%.
As to `COc1ccc(CN2CCN(C(=O)CCNC(=O)c3ccc(C(C)(C)C)cc3)CC2)cc1`, the max response was 3.24%.
For `COc1ccc2c(c1)C(C(=O)N(Cc1ccc(N(C)C)cc1)c1ccc(C(C)C)cc1)CCC2` (stereo not drawn), the max response was 3.67%.
In the case of `CCc1cnc(N2CCC(c3nc(COc4ccc(-n5cnnn5)cc4)cs3)CC2)nc1`, the max response is -9.02%.
